Bioassay records from PubChem.
HP1b binding inh – HTS for Inhibitors of HP1-beta Chromodomain Interactions with Methylated Histone Tails; 390,000 compounds, 0.56% hits; Potency, µM (top dose mostly 114 µM), hits mostly inhibitors; AlphaScreen HP1-beta / biotin-H3K9me3 peptide binding; note: nearly all actives have a fitted effect of over 70% in size
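AlphaScreen: HP1-beta (50 nM) preformed 30 min with biotin-H3(1-18)K9me3 peptide (50 nM) in PBS pH 7.4, 0.01% Tween-20. Compound added for 30 min at RT, then streptavidin donor/nickel chelate acceptor beads (10 ug/mL) for 30 min.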
PI5P4Ka inh – qHTS for Inhibitors of phosphatidylinositol 5-phosphate 4-kinase (PI5P4K); max response, %; 330,000 compounds, 1.2% hits; PI5P4Kalpha enzyme, ADP-Glo luminescence, 60 min; hits give low values; active = max response of -50% or lower; inconclusive = between -30% and -50%; inactive = -30% or higher; note: value at the top dose of about 77 µM
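Luminescence from ADP-Glo served as readout of PI5P4Kalpha activity in a qHTS format. Reaction: enzyme, substrate, compound, ATP at 5 microM final, 60 min at RT.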
JMJD2A Tudor inh – qHTS Assay for Inhibitors of JMJD2A-Tudor Domain; AID 504339, 2011; Lysine-specific demethylase 4A (Homo sapiens), O75164; AlphaScreen JMJD2A-Tudor / H3K4me3 peptide binding; 390,000 compounds, 4.4% hits; Potency, µM (doses to about 114 µM), most hits filed as inhibitors; note: nearly all actives have a fitted effect of over 50% in size
KAT2A inh – qHTS Assay for Inhibitors of GCN5L2; Histone acetyltransferase KAT2A (Homo sapiens), Q92830; GCN5L2 HAT assay, ThioGlo1 CoA-SH fluorescence; Potency, µM (top dose mostly 58.9 µM), hits mostly inhibitors; 390,000 compounds, 0.21% hits
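Fluorescence readout, Ex340nm/Em540nm: ThioGlo1 (50uM final) reacts with free CoA thiol released as 20nM GCN5L2 acetylates H3(1-25) peptide (75uM) using acetyl-CoA (70uM). Compound and enzyme sat 15 min beforehand; 20 min room-temperature reaction.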
PLK1 PBD inh – qHTS for Inhibitors of PLK1-PDB (polo-like kinase 1 - polo-box domain): Primary Screen; Serine/threonine-protein kinase PLK1 (Homo sapiens), P53350; Plk1 PBD binding of FITC phosphopeptide, fluorescence polarization; Potency, µM, actives largely listed as inhibitors; 360,000 compounds, 2.8% hits; AID 720504, 2013; note: series mostly up to about 57 µM; nearly all actives have a fitted effect of over 65% in size
BAZ2B inh – qHTS Assay for Inhibitors of BAZ2B. Bromodomain adjacent to zinc finger domain protein 2B (Homo sapiens), Q9UIF8. AlphaScreen BAZ2B-H3K14Ac peptide displacement. Potency, µM (doses to about 114 µM), most hits filed as inhibitors. 360,000 compounds, 4.4% hits. AID 504333, 2011; note: nearly all actives have a fitted effect of over 60% in size
Target sequence (Q9UIF8 whole entry, looked up, the tested form may be a part): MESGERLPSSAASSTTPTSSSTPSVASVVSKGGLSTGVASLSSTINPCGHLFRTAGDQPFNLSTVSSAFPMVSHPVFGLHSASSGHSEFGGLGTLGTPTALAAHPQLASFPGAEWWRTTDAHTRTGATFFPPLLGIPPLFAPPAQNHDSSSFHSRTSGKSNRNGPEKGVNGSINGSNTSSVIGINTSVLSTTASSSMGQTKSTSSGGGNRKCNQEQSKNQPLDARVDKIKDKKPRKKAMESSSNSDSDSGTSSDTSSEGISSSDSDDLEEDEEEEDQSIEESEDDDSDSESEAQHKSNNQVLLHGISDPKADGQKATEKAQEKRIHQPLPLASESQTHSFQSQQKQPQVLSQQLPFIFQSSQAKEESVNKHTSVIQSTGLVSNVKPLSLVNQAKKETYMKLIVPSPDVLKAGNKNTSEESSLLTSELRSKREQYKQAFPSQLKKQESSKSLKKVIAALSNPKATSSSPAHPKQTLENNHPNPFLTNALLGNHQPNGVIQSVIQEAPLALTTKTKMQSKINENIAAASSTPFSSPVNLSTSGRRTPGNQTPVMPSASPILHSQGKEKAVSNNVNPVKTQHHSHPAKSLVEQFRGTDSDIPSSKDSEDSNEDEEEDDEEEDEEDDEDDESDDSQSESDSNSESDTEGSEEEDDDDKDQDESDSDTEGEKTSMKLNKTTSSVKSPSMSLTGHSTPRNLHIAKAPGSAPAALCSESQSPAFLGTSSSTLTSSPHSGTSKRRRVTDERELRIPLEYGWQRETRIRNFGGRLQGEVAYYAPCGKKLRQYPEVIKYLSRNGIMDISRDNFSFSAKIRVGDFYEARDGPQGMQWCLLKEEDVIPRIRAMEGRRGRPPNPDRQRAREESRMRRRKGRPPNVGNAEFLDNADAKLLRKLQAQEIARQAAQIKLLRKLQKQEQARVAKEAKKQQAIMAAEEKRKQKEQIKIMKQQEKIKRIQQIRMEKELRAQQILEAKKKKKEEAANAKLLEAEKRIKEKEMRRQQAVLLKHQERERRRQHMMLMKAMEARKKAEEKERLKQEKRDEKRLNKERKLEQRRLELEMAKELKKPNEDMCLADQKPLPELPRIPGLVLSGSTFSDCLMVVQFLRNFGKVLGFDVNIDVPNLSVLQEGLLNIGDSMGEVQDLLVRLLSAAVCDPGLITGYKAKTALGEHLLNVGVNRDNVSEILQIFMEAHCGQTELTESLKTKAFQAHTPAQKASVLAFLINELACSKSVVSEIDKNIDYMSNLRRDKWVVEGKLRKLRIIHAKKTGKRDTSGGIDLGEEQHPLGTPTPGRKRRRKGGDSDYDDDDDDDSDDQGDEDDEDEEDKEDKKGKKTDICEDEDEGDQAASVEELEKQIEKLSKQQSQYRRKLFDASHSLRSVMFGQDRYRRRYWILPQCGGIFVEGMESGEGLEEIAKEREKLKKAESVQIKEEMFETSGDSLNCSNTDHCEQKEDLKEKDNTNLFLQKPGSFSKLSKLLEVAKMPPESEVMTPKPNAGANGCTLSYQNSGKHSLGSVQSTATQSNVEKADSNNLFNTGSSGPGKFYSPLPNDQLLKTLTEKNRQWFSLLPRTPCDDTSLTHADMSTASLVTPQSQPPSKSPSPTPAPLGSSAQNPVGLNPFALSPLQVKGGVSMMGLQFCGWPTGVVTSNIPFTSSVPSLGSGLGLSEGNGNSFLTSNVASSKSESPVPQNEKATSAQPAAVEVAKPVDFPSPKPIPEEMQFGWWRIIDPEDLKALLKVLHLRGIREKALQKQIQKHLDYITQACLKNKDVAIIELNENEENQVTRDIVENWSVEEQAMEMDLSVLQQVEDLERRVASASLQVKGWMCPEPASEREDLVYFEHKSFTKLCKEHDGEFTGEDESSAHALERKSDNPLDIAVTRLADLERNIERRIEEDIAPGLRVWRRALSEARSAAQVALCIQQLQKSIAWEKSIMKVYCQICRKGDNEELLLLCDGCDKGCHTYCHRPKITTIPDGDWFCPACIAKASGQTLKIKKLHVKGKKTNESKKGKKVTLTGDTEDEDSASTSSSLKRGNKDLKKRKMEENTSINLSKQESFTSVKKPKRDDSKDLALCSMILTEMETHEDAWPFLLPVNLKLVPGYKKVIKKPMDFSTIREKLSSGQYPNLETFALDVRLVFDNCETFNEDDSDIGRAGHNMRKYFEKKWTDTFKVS
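Complex of BAZ2B and biotin-H3K14Ac (50 nM apiece) forms over 30 min at RT, then faces library compounds up to 110 uM for another 30 min; AlphaScreen beads added, 20 min dark incubation, luminescence read.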
JMJD2E inh-1 – Inhibitors of Human Jumonji Domain Containing 2E (JMJD2E): 8HQs - Round 1 | JMJD2E demethylase, FDH-coupled NADH fluorescence | 130 compounds, 89% hits | shares compounds with BAZ2B inh | Potency, µM (titrated, usually from 57 µM), actives largely listed as inhibitors | AID 493212, 2011
ME-1 prolif – qHTS Assay for Compounds Blocking the Interaction Between CBF-beta and RUNX1 for the Treatment of Acute Myeloid Leukemia: ME-1 cellular proliferation | shares compounds with BAZ2B inh | ME-1 cell proliferation, ATP luminescence, 48 h | Potency, µM (series often up to 56.1 µM), actives largely listed as inhibitors | 140 compounds, 20% hits | AID 504370, 2011
JMJD2E inh-2 – Confirmation qHTS Assay for Inhibitors of Human Jumonji Domain Containing 2E (JMJD2E). shares compounds with JMJD2A Tudor inh. Recombinant JMJD2E, FDH-coupled NADH fluorescence (FDH is formaldehyde dehydrogenase). Potency, µM (titrated, usually from 56.8 µM), hits mostly inhibitors. 140 compounds, 93% hits
FDH inh – Counterscreen for JMJD2E Inhibitors: qHTS Assay for Inhibitors of Formaldehyde Dehydrogenase (FDH); shares compounds with JMJD2A Tudor inh; FDH enzyme assay, NADH fluorescence kinetic; Potency, µM (doses to about 56.7 µM), most hits filed as inhibitors; 140 compounds, 10% hits; AID 2680, 2010
G9a confirm – qHTS Assay for Inhibitors of Histone Lysine Methyltransferase G9a: Hit Confirmation. shares compounds with JMJD2A Tudor inh. G9a H3K9 monomethylation, AlphaScreen, 2 h. Potency, µM, hits mostly inhibitors. 370 compounds, 89% hits. AID 588344, 2011; note: nearly all actives have a fitted effect of over 65% in size
ADP-Glo interf – qHTS for Inhibitors of PI5P4K: ADP-Glo counter assay; ADP-Glo detection counter-screen, luciferase luminescence, no enzyme; Potency, µM (series often up to 76.9 µM), hits mostly inhibitors; 1,100 tested, under 10 active; AID 743285, 2014; shares compounds with PI5P4Ka inh
TbPYK inh – qHTS of Trypanosoma Brucei Inhibitors: Confirmatory Assay for Cherry-picked Compounds; shares compounds with PLK1 PBD inh; recombinant TbPYK, Kinase-Glo ATP luminescence; Potency, µM (series often up to 76.9 µM), usual class: inhibitors; 890 compounds, 67% hits; note: nearly all actives have a fitted effect of over 70% in size
TbPYK ADP-Glo – qHTS of Trypanosoma Brucei Inhibitors: Orthogonal Assay for Cherry-picked Compounds. recombinant TbPYK, ADP-Glo luminescence, 60 min. 890 compounds, 62% hits. Potency, µM (top dose mostly 76.9 µM), most hits filed as inhibitors. AID 720584, 2013. shares compounds with PLK1 PBD inh; note: nearly all actives have a fitted effect of over 75% in size
Numbers stand for hits; 0 = inactive; ? = inconclusive; - = no result shown; ! = repeats disagree; [ ] = another dose, or the depositor's remark. Compounds with a hit are over-represented: about 7% of the library has one in this group of screens. Unless noted, calls come from the whole dose curve; as a rule, active = well fitted curve in the direction sought with a large enough effect; inconclusive = small, poorly fitted or top-dose-only effect, or another doubt; inactive = no such curve, though single readings can be large; an effect the other way counts as inactive or inconclusive.

SMILES	HP1b binding inh	PI5P4Ka inh	JMJD2A Tudor inh	KAT2A inh	PLK1 PBD inh	BAZ2B inh	others
O=C(O)c1ccc(O)c2ncc(N3CCNCC3)cc12	-	-	-	-	-	-	JMJD2E inh-1=4.1µM;JMJD2E inh-2=?;FDH inh=0
C[Se]C[C@H](N)C(=O)O	-	-	-	0	-	-
CC(Oc1ccc(Br)cc1)C(=O)N(Cc1nc(-c2ccccc2)no1)C(C)C (stereo unspecified)	0	-	0	0	-	0
CN(N=O)c1ccc(O)c(O)c1	-	-	-	4.5µM	-	-	ME-1 prolif=0
COc1ccc(OCC(=O)N2CCN(Cc3ccc(SC)cc3)CC2)cc1	?	0	2.5µM	0	?	50µM!	G9a confirm=32
O=C1C=CC(=O)c2c(O)cccc21	-	-	-	0.63µM	-	-	ME-1 prolif=22µM
CCN(CC)c1ccc(/C=C/[N+](=O)[O-])cc1	0	0	?	0	0	-
CCN(CC)CCCNC(=O)c1c(O)c2ccccc2n(Cc2ccccc2)c1=O	0	0	0	0	0	?
CN1Cc2ccccc2[C@@H]2c3cccc4[nH]cc(c34)C[C@H]21	-	-	-	0	-	-	ME-1 prolif=11µM
COC1=CC2C3Cc4ccc(OC)c(O)c4[C@]2(CCN3C)CC1=O (stereo partly specified)	-	-	-	0	-	-
O=C1NC(=O)N(c2ccccc2)C(=O)/C1=C/c1coc2ccc(O)cc2c1=O	0	-66	?	0	12µM	?	TbPYK inh=22µM;TbPYK ADP-Glo=?
CC[n+]1c(-c2ccccc2)c2cc(N)ccc2c2ccc(N)cc21	?	0	?	?	0	-	ME-1 prolif=10µM
CCCCCCn1c(O)c(C=Nc2c(C)n(C)n(-c3ccccc3)c2=O)c(=O)[nH]c1=O	0	0	0	0	0	0
CC/C(=N\NC(=O)c1ccccc1Cl)c1c(O)n(C2CCCCC2)c(=O)[nH]c1=O	0	0	0	0	0	0
CC1CC[C@@]2(OC1)O[C@@H]1[C@@H](O)[C@H]3C4CC[C@H]5C[C@@H](O[C@@H]6O[C@H](CO)[C@H](O[C@@H]7O[C@H](CO)[C@@H](O)[C@H](O[C@@H]8OC[C@@H](O)[C@H](O)[C@H]8O)[C@H]7O[C@@H]7O[C@H](CO)[C@@H](O)[C@H](O[C@@H]8O[C@H](CO)[C@@H](O)[C@H](O)[C@H]8O)[C@H]7O)[C@H](O)[C@H]6O)[C@H](O)C[C@]5(C)C4CC[C@]3(C)[C@H]1[C@@H]2C (stereo partly specified)	-	-	-	0[0.501 µM]	-	-
CC(C)C[C@H]1C(=O)N2CCCC2[C@]2(O)O[C@](NC(=O)[C@@H]3C=C4c5cccc6[nH]cc(c56)CC4N(C)C3)(C(C)C)C(=O)N12 (stereo partly specified)	0	?	?	0	0	?	ME-1 prolif=?
CC(=O)OC1CC2C(C)(C)C(O)C=C[C@@]2(C)C2CC[C@]3(C)C(=CC(=O)OC3c3ccoc3)[C@]12C (stereo partly specified)	-	-	-	0	-	-
O=C1NC(=O)N(c2ccc(Cl)cc2)C(=O)/C1=C/c1coc2ccc(O)cc2c1=O	0	-58	100µM	0	7.5µM	0	TbPYK inh=?;TbPYK ADP-Glo=?
CCOc1ccc(N2C(=O)NC(=O)/C(=C\c3cc(OC)c(OC)cc3[N+](=O)[O-])C2=O)cc1	0	0	?	0	0	?
Cc1cccc(N2CCN(C(=O)CCCCn3c(=O)[nH]c4ccsc4c3=O)CC2)c1C	0	-	0	0	-	?
Cn1c(CNC(=O)c2ccco2)nnc1SCC(=O)N1c2ccccc2Sc2ccccc21	0	0	0	?	0	0	G9a confirm=1
Cc1ccc(NC(=O)N(C)C)cc1Cl	-	-	-	0	-	-
O=C(CC[N+](=O)[O-])OCC1OC(O)C(OC(=O)CC[N+](=O)[O-])[C@@H](OC(=O)CC[N+](=O)[O-])C1OC(=O)CC[N+](=O)[O-] (stereo partly specified)	-	-	-	0	-	-
Cc1cc(NC(=O)c2cc(-c3cccc(Cl)c3)on2)nn1Cc1ccc(Cl)cc1	0	-	0	0	-	?
COc1ccc(C(c2nnnn2-c2ccc3c(c2)OCCO3)N2CCC(n3c(=O)[nH]c4ccccc43)CC2)cc1 (stereo unspecified)	-	0	-	-	0	-	ADP-Glo interf=0
CN1CC[C@]2(C)c3cc(O)ccc3N(C)[C@@H]12	-	-	-	0	-	-	JMJD2E inh-2=10µM;FDH inh=?
COC(=O)C1=C(c2ccc(F)cc2F)C[C@@H]2CC[C@H]1N2C(=O)NC1Cc2ccccc2C1	0	-84	0	0	0	0	ADP-Glo interf=0
Cc1cc(=O)oc2c1c(C)nn2-c1nn[nH]n1	?	?	14µM	0	11µM	40µM	G9a confirm=0.36
Cc1c(OCC(F)(F)F)ccnc1CS(=O)c1nc2ccccc2[nH]1 (stereo unspecified)	0	-67	?	0	27µM	35µM	G9a confirm=0.5;ADP-Glo interf=0
Cc1nnc(N2CCC(C(=O)NCc3ccc(N(C)C)cc3)CC2)c2nn(-c3ccccc3)c(C)c12	0	-	?	0	-	?
